# Laboratory results: the supplement of paper PMC8728848
# The sample as a whole holds a higher share of the strongest signals than the screen did.
# Tests used:
# Assay in all cases: glycan array binding signal (z-score within array); higher = stronger binding
# Conditions in all cases: glycan notation: IUPAC condensed, linker removed
# [1] = target: Fuc(a1-2)Gal(b1-3)[Fuc(a1-4)]GlcNAc
# Summary of the method: (§1)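 Glycan array binding is given as a within-array Z-score, which can be read as non-binding when negative. The arrays, 3228 of them, came from the Consortium for Functional Glycomics database and were retained only where the protein sequence was available. Z-scores were averaged across arrays of the same protein sequence at different concentrations or buffers and across linkers.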
# Fuc(a1-2)Gal(b1-4)GlcNAc = target: Fuc(a1-2)Gal(b1-4)GlcNAc
# Summary of the method: as §1
# [2] = target: Fuc(a1-2)Gal(b1-4)GlcNAc(b1-2)Man(a1-6)[Gal(b1-4)GlcNAc(b1-2)Man(a1-3)]Man(b1-4)GlcNAc(b1-4)GlcNAc
# Summary of the method: as §1
# [3] = target: Fuc(a1-2)Gal(b1-4)GlcNAc(b1-3)Gal(b1-4)GlcNAc
# Summary of the method: as §1
# [4] = target: Fuc(a1-2)[Gal(a1-3)]Gal(b1-3)GlcNAc
# Summary of the method: as §1
# Fuc(a1-3)GlcNAc = target: Fuc(a1-3)GlcNAc
# Summary of the method: as §1
# [5] = target: Fuc(a1-3)[Gal(b1-4)]GlcNAc(b1-4)Gal(b1-4)[Fuc(a1-3)]GlcNAc(b1-4)Gal(b1-4)[Fuc(a1-3)]GlcNAc
# Summary of the method: as §1
# Gal(a1-3)Gal(b1-4)Glc = target: Gal(a1-3)Gal(b1-4)Glc
# Summary of the method: as §1
# [6] = target: Gal(a1-3)[Gal(a1-4)]Gal(b1-4)GlcNAc
# Summary of the method: as §1
# Gal(b1-4)Glc = target: Gal(b1-4)Glc
# Summary of the method: as §1
# [7] = target: Gal(b1-4)GlcNAc(b1-6)Gal(b1-4)GlcNAc
# Summary of the method: as §1
# Gal6S(b1-4)Glc = target: Gal6S(b1-4)Glc
# Summary of the method: as §1
# [8] = target: GalNAc(b1-3)Gal(a1-4)Gal(b1-4)GlcNAc
# Summary of the method: as §1
# GalNAc(b1-3)GalNAc = target: GalNAc(b1-3)GalNAc
# Summary of the method: as §1
# [9] = target: GlcNAc(a1-6)Gal(b1-4)GlcNAc
# Summary of the method: as §1
# Man(a1-2)Man(a1-3)Man = target: Man(a1-2)Man(a1-3)Man
# Summary of the method: as §1
# [10] = target: Man(a1-2)Man(a1-3)[Man(a1-6)]Man(a1-6)[Man(a1-2)Man(a1-3)]Man(b1-4)GlcNAc(b1-4)GlcNAc
# Summary of the method: as §1
# [11] = target: Man(a1-3)[Man(a1-6)]Man(a1-6)[Man(a1-3)]Man
# Summary of the method: as §1
# [12] = target: Neu5Ac(a2-3)Gal(b1-3)GlcNAc(b1-3)Gal(b1-3)GlcNAc
# Summary of the method: as §1
# [13] = target: Neu5Ac(a2-3)Gal(b1-3)GlcNAc6S
# Summary of the method: as §1
# [14] = target: Neu5Ac(a2-6)Gal(b1-4)GlcNAc(b1-2)Man(a1-3)[GlcNAc(b1-2)Man(a1-6)]Man(b1-4)GlcNAc(b1-4)GlcNAc
# Summary of the method: as §1
# [15] = target: Neu5Ac(a2-6)Gal(b1-4)GlcNAc(b1-2)Man(a1-3)[Neu5Ac(a2-6)Gal(b1-4)GlcNAc(b1-2)Man(a1-6)]Man(b1-4)GlcNAc(b1-4)GlcNAc
# Summary of the method: as §1
# [16] = target: Neu5Gc(a2-3)Gal(b1-3)GlcNAc
# Summary of the method: as §1
# [17] = target: Neu5Gc(b2-6)Gal(b1-4)GlcNAc
# Summary of the method: as §1
# [18] = target: Fuc(a1-2)Gal6S(b1-4)GlcNAc
# Summary of the method: as §1
# [19] = target: Fuc(a1-2)[Gal(a1-3)]Gal(b1-4)Glc
# Summary of the method: as §1
# [20] = target: Fuc(a1-2)[Gal(a1-3)]Gal(b1-4)GlcNAc
# Summary of the method: as §1
# [21] = target: Fuc(a1-3)[Gal(b1-4)]Glc6S
# Summary of the method: as §1
# [22] = target: Fuc(a1-3)[Gal(b1-4)]GlcNAc(b1-3)Gal(b1-3)[Fuc(a1-4)]GlcNAc
# Summary of the method: as §1
# [23] = target: Gal(a1-3)Gal(b1-4)[Fuc(a1-3)]GalNAc
# Summary of the method: as §1
# Gal(a1-4)Gal(b1-4)Gal = target: Gal(a1-4)Gal(b1-4)Gal
# Summary of the method: as §1
# Gal(a1-4)Gal(b1-4)GalNAc = target: Gal(a1-4)Gal(b1-4)GalNAc
# Summary of the method: as §1
# Gal(b1-3)Gal = target: Gal(b1-3)Gal
# Summary of the method: as §1
# [24] = target: Gal(b1-3)[Fuc(a1-4)]GlcNAc(b1-3)Gal(b1-4)GlcNAc
# Summary of the method: as §1
# [25] = target: Gal(b1-4)GlcNAc(b1-3)Gal(b1-4)GlcNAc
# Summary of the method: as §1
# [26] = target: Gal3S(b1-3)[Fuc(a1-4)]GlcNAc
# Summary of the method: as §1
# GalNAc(a1-3)GalNAc = target: GalNAc(a1-3)GalNAc
# Summary of the method: as §1
# [27] = target: GlcNAc(b1-2)Man(a1-3)[GlcNAc(b1-2)Man(a1-6)]Man(b1-4)GlcNAc(b1-4)GlcNAc
# Summary of the method: as §1
# GlcNAc(b1-3)Gal = target: GlcNAc(b1-3)Gal
# Summary of the method: as §1
# GlcNAc(b1-3)GalNAc = target: GlcNAc(b1-3)GalNAc
# Summary of the method: as §1
# GlcNAc(b1-6)GalNAc = target: GlcNAc(b1-6)GalNAc
# Summary of the method: as §1
# [28] = target: Neu5Ac(a2-3)Gal(b1-4)GlcNAc(b1-3)Gal(b1-4)GlcNAc
# Summary of the method: as §1
# [29] = target: Neu5Ac(a2-3)Gal(b1-4)[Fuc(a1-3)]GlcNAc(b1-3)Gal
# Summary of the method: as §1
# [30] = target: Neu5Ac(a2-3)Gal(b1-4)[Fuc(a1-3)]GlcNAc(b1-3)Gal(b1-4)GlcNAc
# Summary of the method: as §1
# [31] = target: Neu5Ac(a2-3)Gal6S(b1-4)GlcNAc
# Summary of the method: as §1
# [32] = target: Neu5Ac(a2-8)Neu5Ac(a2-3)[GalNAc(b1-4)]Gal(b1-4)Glc
# Summary of the method: as §1
# [33] = target: Neu5Gc(a2-6)Gal(b1-4)GlcNAc
# Summary of the method: as §1
binder,measurement,setting,value
Mannose Binding Protein (Lactobacillus plantarum) (protein) AERSEAALTHVDKDNFLKYFSLNGSATYDAKTGIVTITPNQNNQVGNFSLTSKIDMNKSFTLTGQVNLGSNPNGADGIGFAFHSGNTTDVGNAGGNLGIGGLQDAIGFKLDTWFNSYQAPSSDKNGSEISSTNSNGFGWNGDSANAPYGTFVKTSNQEISTANGSKVQRWWAQDTGESQALSKADIDGNFHDFVVNYDGATRTLTVSYTQASGKVLTWKTTVASSYQAMAMVVSASTGAAKNLQQFKLTSFDFQEAATVNVKYVDTTGHQLAQG,glycan array binding signal (z-score),[1],-0.167
same,glycan array binding signal (z-score),Fuc(a1-2)Gal(b1-4)GlcNAc,-0.102
same,glycan array binding signal (z-score),[2],-0.749
same,glycan array binding signal (z-score),[3],-0.358
same,glycan array binding signal (z-score),[4],-0.696
same,glycan array binding signal (z-score),Fuc(a1-3)GlcNAc,-0.141
same,glycan array binding signal (z-score),[5],-0.071
same,glycan array binding signal (z-score),Gal(a1-3)Gal(b1-4)Glc,13.6
same,glycan array binding signal (z-score),[6],-0.551
same,glycan array binding signal (z-score),Gal(b1-4)Glc,-0.319
same,glycan array binding signal (z-score),[7],-0.654
same,glycan array binding signal (z-score),Gal6S(b1-4)Glc,0.521
same,glycan array binding signal (z-score),[8],4.17
same,glycan array binding signal (z-score),GalNAc(b1-3)GalNAc,2.15
same,glycan array binding signal (z-score),[9],-0.056
same,glycan array binding signal (z-score),Man(a1-2)Man(a1-3)Man,3.36
same,glycan array binding signal (z-score),[10],0.227
same,glycan array binding signal (z-score),[11],1.77
same,glycan array binding signal (z-score),[12],-0.526
same,glycan array binding signal (z-score),[13],-0.327
same,glycan array binding signal (z-score),[14],-0.444
same,glycan array binding signal (z-score),[15],-0.324
same,glycan array binding signal (z-score),[16],-0.785
same,glycan array binding signal (z-score),[17],1.04
"IDGF2 (Drosophila melanogaster), Q9V3D4 (protein) MKAWIWFTFVACLFAASTEAASNLVCYYDSSSYTREGLGKLLNPDLEIALQFCSHLVYGYAGLRGENLQAYSMNENLDIYKHQFSEVTSLKRKYPHLKVLLSVGGDHDIDPDHPNKYIDLLEGEKVRQIGFIRSAYDLVKTYGFDGLDLAYQFPKNKPRKVHGDLGLAWKSIKKLFTGDFIVDPHAALHKEQFTALVRDVKDSLRADGFLLSLTVLPNVNSTWYFDIPALNGLVDFVNLATFDFLTPARNPEEADYSAPIYHPDGSKDRLAHLNADFQVEYWLSQGFPSNKINLGVATYGNAWKLTKDSGLEGVPVVPETSGPAPEGFQSQKPGLLSYAEICGKLSNPQNQFLKGNESPLRRVSDPTKRFGGIAYRPVDGQITEGIWVSYDDPDSASNKAAYARVKNLGGVALFDLSYDDFRGQCSGDKYPILRAIKYRLHHHHHH",glycan array binding signal (z-score),[1],-0.463
same,glycan array binding signal (z-score),[3],-0.26
same,glycan array binding signal (z-score),[18],-0.274
same,glycan array binding signal (z-score),[4],8.27
same,glycan array binding signal (z-score),[19],6.99
same,glycan array binding signal (z-score),[20],7.65
same,glycan array binding signal (z-score),[21],0.706
same,glycan array binding signal (z-score),[22],0.936
same,glycan array binding signal (z-score),[5],-0.319
same,glycan array binding signal (z-score),[23],-0.365
same,glycan array binding signal (z-score),[6],-0.273
same,glycan array binding signal (z-score),Gal(a1-4)Gal(b1-4)Gal,-0.196
same,glycan array binding signal (z-score),Gal(a1-4)Gal(b1-4)GalNAc,-0.481
same,glycan array binding signal (z-score),Gal(b1-3)Gal,0.071
same,glycan array binding signal (z-score),[24],0.056
same,glycan array binding signal (z-score),[25],-0.325
same,glycan array binding signal (z-score),[26],0.072
same,glycan array binding signal (z-score),GalNAc(a1-3)GalNAc,-0.398
same,glycan array binding signal (z-score),[27],-0.223
same,glycan array binding signal (z-score),GlcNAc(b1-3)Gal,0.066
same,glycan array binding signal (z-score),GlcNAc(b1-3)GalNAc,0.032
same,glycan array binding signal (z-score),GlcNAc(b1-6)GalNAc,-0.197
same,glycan array binding signal (z-score),Man(a1-2)Man(a1-3)Man,-0.128
same,glycan array binding signal (z-score),[28],-0.3
same,glycan array binding signal (z-score),[29],0.239
same,glycan array binding signal (z-score),[30],0.148
same,glycan array binding signal (z-score),[31],-0.073
same,glycan array binding signal (z-score),[32],-0.271
same,glycan array binding signal (z-score),[33],0.622
